About 5,100 (2.5%) of roughly 200,000 compounds were called active. The sample holds actives, similar compounds and a random draw of the others, so the mix is not that of the screen. A number with no mark means an inactive call.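 How the source made its calls: active means activation above the screen-wide mean activation plus 3 SD (cut at about 130% in these data); inactive means the rest.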
Assay: potentiators of IFN-gamma driven STAT1 reporter – cell-based, HTS, luciferase reporter, primary screen (AID 932);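 further: raw ratio to IFN-gamma control signal so 100% means no change and 0% no light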
Conditions: NIH 3T3 STAT1-luciferase reporter, luminescence, at 5.5 µM, hits give high values, 100% = IFN-gamma alone, no compound

| Compound | activation (% of control) |
| --- | --- |
| Fc1cccc(Cl)c1CSc1ccc(-c2ccco2)nn1 | 126% |
| COc1cc2c3c(c1)/C(=C1/SC(=S)NC1=O)C(=O)N3C(C)(C)C=C2C | 98.1% |
| COc1ccc(-c2noc(COc3ccc(Cl)c(C)c3)n2)cc1 | 93.9% |
| CC(=O)Nc1ccc(Nc2c3ccccc3nc3ccccc23)cc1 | 137% (active) |
| COC(=O)C1=CN(Cc2ccc(OC)c(OC)c2)C=C(C(=O)OC)C1c1cccs1 | 45.2% |
| CCOc1cccc(-n2nnnc2-c2ccc(OC)cc2)c1 | 93.4% |
| CC(C)C(c1nnnn1C(C)(C)C)N1CCN(Cc2cccnc2)CC1 (stereo not given) | 98.8% |
| COc1ccc(CCNC(=O)/C(C#N)=C2\N=C(NC(=O)c3cccs3)c3ccccc32)cc1 | 95.7% |
| CCOc1cc2[nH]c(=O)n(Cc3ccc(C(=O)NCCCN4CCCC4=O)cc3)c(=O)c2cc1OCC | 92.1% |
| Cc1ccc(-c2cc(C(=O)N/N=C/C=C/c3ccco3)c3ccccc3n2)cc1C | 78.9% |
| CC(C)CNC(=S)NC(=O)c1ccc(Cl)cc1 | 136% (active) |
| COC(=O)CSc1nc(C)c2ccc(OC)cc2n1 | 108% |
| Cc1c(C(=O)Nc2ccccc2)sc2nc3n(c(=O)c12)CCCCC3 | 130% (active) |
| CC(C)OC(=O)CN1CCN(c2ccc(Cl)cc2)CC1 | 92.2% |
| CN1CCN(S(=O)(=O)c2ccc(NC(=O)c3ccco3)cc2)CC1 | 98.8% |
| COc1ccc(C(=O)NC2CCN(C(=S)Nc3ccccc3)CC2)cc1 | 88.7% |
| COc1ccc(NC(=O)/C(C#N)=C\c2cc(OC)c(OCc3ccc(C(=O)O)cc3)cc2Br)cc1 | 96.6% |
| Cc1ccc(N(C(=O)c2ccc(S(=O)(=O)N(C)C)cc2)C2C=CS(=O)(=O)C2)cc1 (stereo not given) | 96.7% |
| CC(C)(C)n1nc2c(c1NC(=O)c1cc3ccccc3o1)CSC2 | 97.4% |
| Cc1ccc(NC(=O)CSc2nnc(COc3ccccc3C)o2)cc1 | 103% |
| CN1CCCC(OC(=O)COc2ccc(Br)cc2)C1 (stereo not given) | 101% |
| O=C(CNC(=O)COc1ccccc1)NCCc1ccccn1 | 104% |

| Compound | activation (% of control) |
| --- | --- |
| COc1ccc(CC(=O)NCc2nnc(SCC(=O)Nc3nccs3)n2C)cc1 | 91.2% |
| CCC(=O)NC(=Nc1nc2ccccc2s1)NC(=O)CC | 180% (active) |
| Cc1ccc(OCCOCCOc2ccc(Br)cc2/C=N\NC(=O)c2ccncc2)cc1 | 102% |
| Cc1ccc(N/N=C2\COC(C)(C)CC2=O)cc1 | 142% (active) |
| C/C(CC(=O)Nc1ccc(C)cc1C)=N\NC(=O)C(C)C | 102% |
| O=C(COC(=O)c1ccccc1C(=O)c1ccccc1)c1ccco1 | 103% |
| CCOC(=O)c1sc(NC(=O)c2ccncc2)nc1C | 109% |
| O=C(Nc1nnc(CCc2ccccc2)s1)C1CCCO1 (stereo not given) | 109% |
| Nc1ccc(-c2sc(N)nc2-c2ccccc2)cc1 | 94.5% |
| c1ccc2cc3c(NCCN4CCOCC4)ccnc3cc2c1 | 137% (active) |
| Cc1ccc(NC(=O)CCOc2ccccc2)cc1S(=O)(=O)Nc1ccccc1Cl | 98.8% |
| COc1cccc(C(=O)Nc2cccnc2)c1OC | 96.6% |
| O=c1oc(-c2ccco2)nc2sc3c(c12)CCCCC3 | 110% |
| CCOC(=O)C1(CCOC)CCN(Cc2ccc(C(=O)OC)cc2)CC1 | 106% |
| COc1cccc(C(=O)NNC(=O)c2ccccc2Br)c1 | 98.2% |
| C/C=C/c1ccc(OCCCCN2CCC(C)CC2)c(OC)c1 | 98.3% |
| COc1ccc(-n2c(C)nn(CC3CC3)c2=O)cc1 | 97.8% |
| N#Cc1c(NC(=O)CCCl)sc2c1CCCCC2 | 101% |
| O=C(C1=C[C@H](c2coc3ccccc3c2=O)C[C@H](OCc2ccc(CO)cc2)O1)N1CCOCC1 | 102% |
| Cc1c(Cl)cnc(NC(=O)COC(=O)c2ccc(S(=O)(=O)NCc3ccco3)cc2)c1Cl | 101% |
| CCOC(=O)/C=c1\s/c(=C\c2ccc(C#N)cc2)c(=O)n1CC(=O)Nc1cccc(C)c1C | 102% |
| CCCCNC(=O)Nc1c(C)cc(SC#N)cc1C | 97.9% |

| Compound | activation (% of control) |
| --- | --- |
| CC(C)c1ccc(C(=O)NCCCc2ccccc2)cc1 | 131% (active) |
| COc1ccc(NC(=S)Nc2ccccc2Cl)cn1 | 88.6% |
| O=C(Nc1nc(-c2ccc(-c3ccccc3)cc2)cs1)c1cnccn1 | 113% |
| c1c2c(cc3sc(N4CCCCC4)nc13)OCCO2 | 56.4% |
| COc1ccc2nc(Nc3nc(-c4cc5ccccc5oc4=O)cs3)sc2c1 | 103% |
| O=C(Nc1ccc2oc(-c3ccccc3F)nc2c1)c1ccco1 | 170% (active) |
| COCCCNC(=S)N(Cc1ccccc1)Cc1ccc(F)cc1 | 90% |
| O=C(NNC(=S)Nc1ccc(Br)cc1Cl)c1ccco1 | 140% (active) |
| CCOc1ccc(-c2nnc(-c3ccco3)o2)cc1 | 93.5% |
| COc1ccc2ccccc2c1CNc1nnnn1C | 99.2% |
| O=C(/C=C/c1ccco1)Nc1ccc(Oc2ccccc2)cc1 | 134% (active) |
| COc1ccc(/C(N)=N/OC(=O)Cc2ccccc2)cc1 | 142% (active) |
| CCOc1cccc(C(=O)Nc2cccnc2)c1 | 101% |
| CCOC(=O)C1CCN(CCC(=O)Nc2cccc(C)c2)CC1 | 98.8% |
| COc1ccccc1CNC(=O)C1Cc2ccccc2C(=O)O1 (stereo not given) | 102% |
| O=C(Cn1c(-c2cncs2)nc2ccccc21)NC1CCCC1 | 103% |
| O=C(COc1ccccc1Cl)Nc1ccc(C(=O)c2ccc(C(=O)O)cc2)cc1 | 98% |
| CN(C)C(=O)CSc1n[nH]c(-c2ccco2)n1 | 101% |
| Cc1cccc(-n2c(C)cc(/C=N\NC(=O)c3cccs3)c2C)c1 | 140% (active) |
| Cc1ccc(-n2nc3cc(C)c(NC(=O)c4cccnc4)cc3n2)cc1 | 118% |
| CC(C)Cc1cc(C(=O)Nc2cc(Br)ccc2O)no1 | 101% |
